# Results taken from PubChem BioAssay (NCI).
# This is part of a sample that, as a whole, favours compounds with a hit. Of some 83,000 tested, about 20% had one in any assay.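 Compound tested at a single concentration for 48 hours in 96-well plates; a percent growth value below 10 was scored as active.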 Values without a mark were called inactive. Active and inactive are the calls of the source.
# Tested on: MDA-MB-468 breast
# Assay: NCI-60 one-dose screen, 48 h (100 = growth as untreated, 0 = no growth, -100 = all killed)
# Settings: 10 µM unless noted
row,Compound,growth
1,Cc1nc2ccc(-n3c(-c4ccc(Cl)cc4)nc4ccccc4c3=O)cc2n1Cc1ccccc1,77.6%
2,Cc1cc2c(-c3nc4ccccc4[nH]3)c(O)c(O)cc2c(O)c1-c1c(C)cc2c(-c3nc4ccccc4[nH]3)c(O)c(O)cc2c1O,-18.3% (active)
3,Clc1ccc(-c2cnc3c(-c4ccnc(N5CCNCC5)c4)cnn3c2)cc1,16.3%
4,COc1ccc(-c2nnc(SCC(=O)c3ccc(Cl)cc3)o2)cc1,109%
5,O=C1c2ccccc2OC=C(c2ccccc2)N1CCCCNc1ccc(S(=O)(=O)Nc2ncccn2)cc1,103%
6,CCCCn1c(=O)c(/C=C/C(=O)/C=C/c2ccc(OC)cc2)cc2cc(Cl)ccc21,86.1%
7,O=C1C=C[C@]2(C[C@@H](c3cccc(C(F)(F)F)c3)O[C@@H](c3cccc(C(F)(F)F)c3)O2)O1,-48.8% (active)
8,c1cnc2[nH]cc(-c3csc(-c4cn(CCCN5CCOCC5)c5ccccc45)n3)c2c1,26.2%
9,CC(C)=CCc1ccc(O)c(=O)cc1C(C)C,-24.2% (active)
10,FC(F)(F)c1ccc2c(Nc3cccc(C4CC(c5ccccc5)=NN4c4ccc(Cl)cc4)c3)ccnc2c1 (stereo not drawn),47.4%
11,CCS(=O)(=O)Nc1ccc(C(=O)CC2(O)C(=O)Nc3ccccc32)cc1 (stereo not drawn),95.4%
12,CCNC(=O)c1ccc2c(c1)nc(-c1ccc(Cl)cc1)n2-c1cc(C(C)(C)C)[nH]n1,32.8%
13,COc1cccc(/C=C2\CCc3ccccc3C2=O)c1,63.9%
